What all share (assay): NCI-60 one-dose screen, 48 h (100 = growth as untreated, 0 = no growth, -100 = all killed)
What all share (details): 10 µM unless noted

Assay [1] has as its system NCI-H226 lung.
Assay [2] relates to NCI-H322M lung.
The test system of assay [3] is HOP-62 NSCLC.
The test system of assay [4] is NCI-H460 lung.
For assay [5], the system named is HOP-92 NSCLC.
Assay [6] deals with NCI-H522 lung.
In assay [7] the test system is A549/ATCC NSCLC.
Assay [8] deals with 786-0 renal.
Assay [9] relates to COLO 205 colon.
In assay [10] the test system is DU-145 prostate.

The panel holds about 83,000 compounds, 20% with a hit somewhere; the sample as a whole holds those more often.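 Cell lines were cultured in 96-well plates, exposed to a single compound concentration, and assessed for percent growth 48 hours later.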 A number with no mark means an inactive call. Activity calls are given as the source filed them. How the source made its calls: active means growth percent below 10; inactive means the rest.

Take `CCOC(=O)c1c(Nc2ccccc2)nn2c(N)c(C#N)c(-c3ccccc3)nc12`: the growth in [1] is 83.3%; in [2], 94.8%; in [3], 97.7%; in [4], 93.2%; in assay [5], 81.8%; in [6], 89.7%. Further, the growth is 97% in assay [7], 79.5% in assay [8], 87.4% in assay [9] and 81.1% in [10].

Consider `Cc1c(Nc2nnc(SCC(=O)Nc3sc4c(c3C#N)CCCC4)s2)c(=O)n(-c2ccccc2)n1C`, for which the growth in [1] is 104%; in assay [2], 98.9%; in [3], 107%; in assay [4], 100%; in assay [5], 121%; in assay [6], 97.5%. Further, the growth in assay [7] is 106%; in assay [8], 108%; in assay [9], 118%; in [10], 105%.

In the case of `Cn1cc(-c2cc(N)n3nc(-c4cn(C)c5ccc(F)cc45)cc3n2)c2cc(F)ccc21`, the growth was 106% in assay [1]; 71.2% in assay [2]; 92% in assay [3]; -23.2% (active) in assay [4]; 75.7% in [5]; 28.6% in assay [6]. In addition, the growth in assay [7] was 18.5%; in assay [8], -87.7% (active); in assay [9], 115%; in assay [10], 44.8%.

For the compound `CCOC(=O)c1c(Nc2ccccc2)nn2c(-c3ccco3)c(C#N)cnc12`, the growth in assay [1] was 76.9%; in [2] it was 96.8%; in assay [3], 95.6%; in [4] it was 93.1%; in [5], 68%; in assay [6], 82.6%. Further, the growth in [7] was 95.2%; in assay [8], 67.2%; in assay [9], 98.6%; in assay [10] it was 87.9%.

As to `COc1ccc(C(=O)/C=C/c2ccc(OCc3ccc(Cl)cc3)c(OC)c2)cc1OC`, the growth in assay [1] was 56.4%; in assay [2] it was 70.9%; in [3] it was 103%; in [4], 61.9%; in assay [5], 64.9%; in assay [6], 68.3%. Moreover, the growth in assay [7] was 70%; in [8] it was 80.7%; in assay [9] it was 88.4%; in assay [10], 72.3%.

For `O=C(N/N=C/c1cccs1)c1[nH]c2ccc(Br)cc2c1-c1ccccc1`, the growth in assay [1] was 50.9%; in assay [2], 44.7%; in assay [3], 44.2%; in assay [4], 6.54% (active); in assay [5] it was 39.9%; in assay [6], -43.9% (active). The growth is 23.1% in [7], 12% in assay [8], -67.6% (active) in assay [9] and 20.7% in assay [10].

For `COc1cc(/C=C/C(=O)c2ccc(C)cc2)ccc1Oc1nc(NCCO)nc(N2CCOCC2)n1`, the growth in assay [1] is 52%; in [2], 102%; in assay [3], 104%; in assay [4], 69.2%; in [5] it was 63.6%; in assay [6], 76.9%. The growth in [7] was 97%; in assay [8], -50.7% (active); in assay [9], 107%; in [10], 87%.

As to `C#Cc1nc(C2=C(C)C(=O)/C(=N/OC(C)=O)C2)cs1`, the growth was 107% in [1]; 101% in [2]; 88.5% in assay [3]; 98.5% in assay [4]; 50% in [5]; 82.6% in assay [6]. The growth is 96.3% in [7], -94.5% (active) in assay [8], 119% in [9] and 85.7% in [10].

As for `C#C[C@]1(O)CC[C@H]2[C@@H]3CC=C4c5sc(-c6ccc(F)cn6)nc5CC[C@]4(C)[C@H]3CC[C@@]21C`, the growth was 55.8% in assay [1]; 65.4% in assay [2]; 24.6% in assay [3]; 10.4% in assay [4]; 49.2% in assay [5]; 56.9% in [6]. Further, the growth in assay [7] was 37.2%; in [8], -62.5% (active); in assay [9] it was 92.2%; in assay [10], 47.3%.

Turning to `O=C(CN1C(=O)/C(=C/c2ccccc2)SC1=S)N1CCOCC1`, the growth in assay [1] was 105%; in assay [2], 91.9%; in assay [3], 97%; in assay [4] it was 105%; in [5] it was 102%; in assay [6], 68.2%. Further, the growth in assay [7] is 97.4%; in [8], 92.3%; in assay [9] it was 116%; in [10], 103%.

Consider `Cn1cc(-c2cc(N)n3nc(-c4cn(C)c5ccc(Br)cc45)cc3n2)c2cc(Br)ccc21`, for which the growth in [1] was 109%; in assay [2], 86.2%; in [3], 94.8%; in assay [4], 69%; in assay [5], 76.9%; in [6], 102%. Moreover, the growth in [7] is 91%; in [8], 94%; in assay [9] it was 118%; in assay [10] it was 60.5%.

On to `Cn1cc(-c2cc(N)n3nc(-c4cn(C)c5ccc(Cl)cc45)cc3n2)c2cc(Cl)ccc21`, for which the growth in assay [1] was 111%; in assay [2], 85.7%; in [3], 102%; in assay [4], 71.4%; in assay [5] it was 95.3%; in assay [6], 100%. Further, the growth in assay [7] was 87.9%; in assay [8] it was 99.4%; in [9], 119%; in [10] it was 71.4%.

In the case of `CCN1CCN(S(=O)(=O)c2oc(-c3ccc(Cl)cc3)nc2C#N)CC1`, the growth in assay [1] is 106%; in assay [2], 96.5%; in assay [3] it was 108%; in assay [4] it was 105%; in assay [5], 36.7%; in assay [6], -63% (active). Further, the growth in assay [7] is 95.6%; in assay [8] it was -49.7% (active); in assay [9] it was 65.5%; in [10], 81.7%.

`COC(=O)C1CCCN(S(=O)(=O)/N=C2\NC(=O)NC2=C(Cl)Cl)C1` (stereo not given): the growth is 105% in assay [1]; 103% in [2]; 118% in [3]; 108% in assay [4]; 110% in assay [5]; 87.7% in assay [6]. For the same compound, the growth in [7] was 106%; in [8] it was 102%; in assay [9], 112%; in [10], 112%.

For `COc1cc2cc(Oc3ccc(NC(=O)c4cccc(C(F)(F)F)c4)cc3)c(C)nc2cc1OCCN1CCCCC1`, the growth in assay [1] is 103%; in assay [2], 69.2%; in assay [3], 98.1%; in assay [4] it was -69.4% (active); in assay [5] it was 43.7%; in assay [6], 68.9%. Besides, the growth was 19.2% in [7], 55.4% in assay [8], -94.8% (active) in assay [9] and 59.4% in assay [10].

Regarding `CC(=NNc1ncnc2ccccc12)c1ccc(S(C)(=O)=O)cc1`, the growth in assay [1] was 96.8%; in [2] it was 100%; in assay [3], 95%; in assay [4] it was 108%; in assay [5], 95.1%; in assay [6] it was 100%. Further, the growth in assay [7] was 111%; in [8], 102%; in assay [9], 113%; in [10], 115%.

In the case of `COc1ccc(NC(=O)c2sc3nc(-c4cnccn4)cc(-c4cccs4)c3c2N)cc1`, the growth was 35.5% in assay [1]; 82.3% in assay [2]; 84.4% in [3]; 55.3% in [4]; 57.7% in [5]; 78.2% in [6]. Also, the growth in [7] is 72.5%; in assay [8] it was 62.7%; in assay [9] it was 64.7%; in assay [10], 88.9%.

Turning to `COc1ccc(C(=O)/C=C/c2ccc(Oc3nc(NCCO)nc(N4CCOCC4)n3)c(OC)c2)cc1`, the growth in [1] was 92.9%; in [2], 96.6%; in assay [3] it was 106%; in assay [4], 79.8%; in [5], 104%; in assay [6] it was 66.4%. The growth was 103% in [7], 100% in [8], 114% in [9] and 95% in [10].

Turning to `COc1cc(/C=C/C(=O)c2cc(OC)c(OC)c(OC)c2)ccc1OCc1ccccc1`, the growth was 48.6% in assay [1]; 45.5% in [2]; 40.8% in assay [3]; 22.4% in [4]; 58.4% in assay [5]; 49.3% in [6]. Moreover, the growth was 38.8% in [7], 40.1% in [8], 93.4% in [9] and 27.2% in assay [10].

Regarding `Clc1ccc2oc3c(NCCCn4ccnc4)c4ccccc4nc3c2c1`, the growth in assay [1] was 40%; in assay [2], 41.5%; in [3], 66.2%; in assay [4], -25.9% (active); in [5] it was 47.2%; in [6], 48.3%. In addition, the growth in assay [7] is 32.7%; in assay [8], 6.65% (active); in assay [9] it was 55.2%; in assay [10], 21.9%.

As to `O=C(O)CCCCCN1C(=O)/C(=C/c2ccc(O)c(O)c2)SC1=S`, the growth is 106% in assay [1]; 89.9% in assay [2]; 110% in [3]; 108% in assay [4]; 139% in assay [5]; 98% in assay [6]. Further, the growth in [7] was 113%; in assay [8] it was 105%; in assay [9] it was 125%; in [10], 103%.

Regarding `COc1cc(/C=C/C(=O)c2ccc(F)cc2)ccc1Oc1nc(NCCO)nc(N2CCOCC2)n1`, the growth was 87.8% in assay [1]; 97.4% in assay [2]; 102% in [3]; 94.2% in assay [4]; 94.2% in assay [5]; 64.9% in [6]. Also, the growth was 101% in [7], 98.3% in assay [8], 122% in [9] and 98.4% in assay [10].

On to `Cc1sc2nc(NCc3ccccc3Cl)[nH]c(=O)c2c1C`, for which the growth in assay [1] was 88.5%; in [2] it was 96.6%; in [3], 93.4%; in [4] it was 50.4%; in assay [5] it was 91.3%; in assay [6], 95.3%. In addition, the growth in assay [7] was 84%; in assay [8], 91%; in [9] it was 113%; in [10] it was 98%.

Consider `CCN(CC)c1ccc(C=O)c(OCc2cn(CC(=O)Nc3ccc(Cl)cc3)nn2)c1`, for which the growth in assay [1] was 77.5%; in assay [2], 94.9%; in assay [3], 89.9%; in [4], 52%; in assay [5], 81.4%; in [6], 80.9%. Moreover, the growth in assay [7] is 87.9%; in assay [8], 72.9%; in [9], 111%; in assay [10], 81%.

For the compound `COc1ccc2[nH]cc(-c3cc(N)n4nc(-c5c[nH]c6ccc(OC)cc56)cc4n3)c2c1`, the growth is 36.8% in assay [1]; 25.4% in assay [2]; 76.2% in [3]; -84.6% (active) in assay [4]; 79.1% in assay [5]; 53.9% in assay [6]. The growth in [7] is -5.78% (active); in assay [8], -86.4% (active); in assay [9], -54.3% (active); in assay [10], -10.5% (active).

`CCOC(=O)c1sc(NCC(=O)Nc2cccc([N+](=O)[O-])c2)c(C(=O)OCC)c1C`: the growth in assay [1] is -33.7% (active); in assay [2], -8.8% (active); in [3], -12.9% (active); in assay [4], 2.96% (active); in assay [5], -19.5% (active); in assay [6] it was -41.5% (active). Moreover, the growth is -38.1% (active) in [7], -12.4% (active) in [8], -33.4% (active) in assay [9] and -6.75% (active) in assay [10].

On to `N#Cc1c(-c2ccc(F)cc2)nc2c(C#N)c(Nc3ccccc3)nn2c1N`, for which the growth in [1] is 112%; in assay [2] it was 105%; in assay [3], 97.3%; in [4] it was 106%; in [5], 92.5%; in assay [6], 97.9%. Further, the growth in assay [7] is 101%; in [8], 86.9%; in assay [9], 110%; in assay [10], 103%.

Values taken from PubChem BioAssay (NCI).
